Where a name gives a salt, the structure may show the parent alone.
test system: Danio rerio larvae (5 dpf); experiment: activity during period 15 (no stimuli), difference vs DMSO (percentage points (treated minus DMSO)); higher = more of the behaviour than the DMSO vehicle control; settings: 10 µM; exposure time: 3 h pre-incubation + 3 h imaging
Description: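 5-dpf wild-type zebrafish larvae were imaged in 96-well plates. They were treated with 190 Tocris FDA-approved drugs at 10 µM (1 µl/ml DMSO) for 3 h before and 3 h during imaging at 28.5 °C, 48 larvae per drug. Automated image analysis gave % time moving and optomotor responses. Values are drug group mean minus DMSO vehicle mean (n=844), in percentage points, for 10 behaviours.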

SMILES	activity during period 15
O=c1[nH]c2ccccc2n1C1CCN(CCCC(c2ccc(F)cc2)c2ccc(F)cc2)CC1 [Pimozide]	-8.89
CC(O)(CS(=O)(=O)c1ccc(F)cc1)C(=O)Nc1ccc(C#N)c(C(F)(F)F)c1 (configuration not stated) [Bicalutamide]	5.81
CN1C[C@H](C(=O)N[C@]2(C)O[C@@]3(O)[C@@H]4CCCN4C(=O)[C@H](Cc4ccccc4)N3C2=O)C[C@@H]2c3cccc4[nH]cc(c34)C[C@H]21 [Dihydroergotamine mesylate]	1.37
CC(C)C[C@H]1C(=O)N2CCC[C@H]2[C@]2(O)O[C@](NC(=O)[C@@H]3C=C4c5cccc6[nH]c(Br)c(c56)C[C@H]4N(C)C3)(C(C)C)C(=O)N12 [Bromocriptine mesylate]	3.6
Cc1cccc([C@H](C)c2c[nH]cn2)c1C [Dexmedetomidine hydrochloride]	-35.2
COc1ccc(C(CN(C)C)C2(O)CCCCC2)cc1 (configuration not stated) [Venlafaxine hydrochloride]	-20.4
C=C1C[C@@H]2[C@H](CC[C@]3(C)C(=O)CC[C@@H]23)[C@@]2(C)C=CC(=O)C=C12 [Exemestane]	-15.7
CCN(C)C(=O)Oc1cccc([C@H](C)N(C)C)c1 [Rivastigmine tartrate]	-7.13
COc1cc2c(cc1OC)C1CC(=O)C(CC(C)C)CN1CC2 (configuration not stated) [Tetrabenazine]	3.06
CC[C@@H](C(N)=O)N1CCCC1=O [Levetiracetam]	4.21
N[C@@H]1C[C@H]1c1ccccc1 [Tranylcypromine hydrochloride]	-10.3
C=CCN1C[C@H](C(=O)N(CCCN(C)C)C(=O)NCC)C[C@@H]2c3cccc4[nH]cc(c34)C[C@H]21 [Cabergoline]	-8.5

From the supplement of paper PMC9023506
